Results on 16 molecules are retold here after PubChem BioAssay (NCATS).

Results filed as inconclusive are left out. A call without a number means that no potency is given here. Calls of active or inactive are those of the source. Calls come from the whole dose curve; as a rule, active = well fitted curve in the direction sought with a large enough effect; inconclusive = small, poorly fitted or top-dose-only effect, or another doubt; inactive = no such curve, though single readings can be large; an effect the other way counts as inactive or inconclusive.

The target of test [1] is Aldehyde dehydrogenase, mitochondrial (Homo sapiens) (UniProt P05091). Briefly: qHTS for Inhibitors of the Aldehyde Dehydrogenase Family (ALDH2) Primary screen (AID 2061308). Note: nearly all actives have a fitted effect of over 55% in size.
Test [2] addresses Retinaldehyde dehydrogenase 3 (Homo sapiens) (UniProt P47895). In words: qHTS for Inhibitors of the Aldehyde Dehydrogenase Family (ALDH1A3) Primary screen (AID 2061315).

Turning to `Cn1nnnc1Sc1ncnc2scc(-c3ccc(C(F)(F)F)cc3)c12`, the Potency entry in test [1] and in test [2] was “inactive” each time.
For `CC(=O)NC1CCN(c2nc(-c3ccc(Br)cc3)cs2)CC1`, the Potency entry in test [1] and in test [2] was “inactive” in each case.
As for `NC(=O)C1CCN(c2nc(-c3cccc(Cl)c3)cs2)CC1`, the Potency entry in test [1] and in test [2] was “inactive” each time.
On to `CC(C)c1ccccc1-c1nc(NCc2ccc(-c3cccnc3)cc2)c2ccsc2n1`, for which the Potency result in test [1] and in test [2] was “inactive” throughout.
For `CC(C)Cc1ccc(-c2ccc(=O)n(CC(=O)NCCc3ccccc3)n2)cc1`, the Potency entry in test [1] and in test [2] was “inactive” each time.
Turning to `Cc1nnc(-c2cnn(C)c2)n1CCCn1ccnc1`, the Potency entry in test [1] and in test [2] was “inactive” each time.
For `CC(C)c1ccccc1-c1ncc(N(C)C)c(NCc2ccc(-c3cccnc3)cc2)n1`, the Potency result in test [1] and in test [2] was “inactive” in each case.
Regarding `Cc1nc(CNc2ncnc3ccc(-c4ccoc4)cc23)cs1`, the Potency entry in test [1] and in test [2] was “inactive” throughout.
For the molecule `O=S1(=O)N=C(Oc2ccc(-c3ccccc3)cc2)c2ccccc21`, the Potency entry in test [1] and in test [2] was “inactive” each time.
Regarding `CC1CCC/C=C/C(=O)c2c(O)cc(O)cc2CC(=O)O1` (configuration not stated), the Potency result in test [1] and in test [2] was “inactive” in each case.
Take `CCCn1c(-c2ccc(F)cc2)nc2c(NCCCN3CCCCC3C)nc(C)nc21` (configuration not stated): the Potency result in test [1] and in test [2] was “inactive” throughout.
`Cc1cc(C2N=C(Nc3nc4ccccc4o3)NC3=C2C(=O)CCC3)n[nH]1` (configuration not stated): the Potency result in test [1] and in test [2] was “inactive” throughout.
In the case of `CCCn1c(C)nc2c(N3CCCN(Cc4ccccc4)CC3)nc(C)nc21`, the Potency entry in test [1] and in test [2] was “inactive” throughout.
On to `CC(C)=CCCC1(C)C2CCC1(C)C(O)C2` (configuration not stated), for which the Potency result in test [1] and in test [2] was “inactive” throughout.
`COc1cc(O)c(C(CC(=O)N2CCCC(C(=O)c3ccccc3)C2)c2ccc3c(c2)OCO3)c(OC)c1` (configuration not stated): the Potency entry in test [1] and in test [2] was “inactive” throughout.
With `COc1cccc(NC(=S)N2CCN(c3cccc(C(F)(F)F)n3)CC2)n1`, the Potency result in test [1] and in test [2] was “inactive” each time.
